In PubChem BioAssay (EPA / NIEHS) one finds AC50 and outcome data, which are given here for 39 compounds.

Records with an inconclusive call do not appear. Active and inactive are the calls of the source. The calls were made as follows: active = hit-call score of the fitted dose curve at least 0.9, where 1 is the maximum; inconclusive = response in the unintended direction; inactive = score below 0.9.

The first test has as its target Cellular tumor antigen p53 (Homo sapiens) (UniProt P04637). Nature of the test: TOX21_p53_BLA_p3_ratio: Tox21 HCT-116 p53 Agonism Beta-lactamase Assay, Ratio, Phase 3 (AID 2283596). The procedure, abridged: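 HCT116 p53-bla cells (4000/well) given compound in DMSO (217-fold dilution) after 5 h, incubated 16 h at 37C. CCF4-AM substrate 2 h at room temperature; 460/530 nm emission ratio, gain fitted against DMSO.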
The AC50 is the concentration giving half of the maximal activity seen. For `C=C1C(=O)O[C@H]2[C@H]1CC/C(C)=C/CC[C@@]1(C)O[C@@H]21`, the AC50 was 34.3 µM (active).
As for `Cc1ccccc1C(=O)O`, the outcome was inactive.
On the same count and under the same terms, with `N=C(N)c1ccc(C=Cc2ccc(C(=N)N)cc2O)cc1` the entry was “inactive”; with `O=C(c1ccc(F)cc1)C1CCN(CCn2c(=S)[nH]c3ccccc3c2=O)CC1`, “inactive”; with `CNC1(C)C2CCC(C2)C1(C)C` (stereo not given), “inactive”.
Same read-out and setting: to `O=[N+]([O-])c1cc(Cl)c(Cl)c(Cl)c1Cl` belongs “inactive”; to `O=C(O)C(O)[C@H](O)[C@@H](O)[C@H](O)[C@H](O)CO` (stereo not given in full), “inactive”.
With `CC1CCCC(C)N1NC(=O)c1ccc(Cl)c(S(N)(=O)=O)c1` (stereo not given), the outcome was inactive.
On to `CC#N`, for which the outcome was inactive.
Same read-out and setting: to `CC(C(=O)O)c1ccc2c(c1)Cc1cccnc1O2` (stereo not given) belongs “inactive”.
On the same count and under the same terms, to `Nc1nc(N)c(-c2ccccc2)s1` belongs “inactive”.
Same read-out and setting: with `O=C(O)[C@H]1/C(=C/CO)O[C@@H]2CC(=O)N21` the entry was “inactive”; with `C/C(=C\C(=O)OCCCCCCCCC(=O)O)C[C@@H]1OC[C@H](C[C@@H]2O[C@H]2[C@@H](C)[C@H](C)O)[C@@H](O)[C@H]1O`, “inactive”.
As to `Cc1ccc(C(C)(C)c2ccc(C)cc2)cc1`, the outcome was inactive.
As to `CC[C@@H](N)CO`, the result was inactive.
Consider `CC#CCC(C)[C@H](O)/C=C/[C@@H]1[C@H]2C/C(=C/CCCC(=O)O)C[C@H]2C[C@H]1O` (stereo not given in full), for which the result was inactive.
Same read-out and setting: with `CCCCCCCCCCCCCCCC(=O)O[C@@H]1CC(C)=C(/C=C/C(C)=C/C=C/C(C)=C/C=C/C=C(C)/C=C/C=C(C)/C=C/C2=C(C)C[C@@H](OC(=O)CCCCCCCCCCCCCCC)CC2(C)C)C(C)(C)C1` the entry was “inactive”.
Take `CCc1c(C)[nH]c2c1C(=O)C(CN1CCOCC1)CC2` (stereo not given): the result was inactive.
On the same count and under the same terms, to `N[C@@H](CSCCCO)C(=O)O` belongs “inactive”; to `Cn1nnnc1SCC1=C(C(=O)O)N2C(=O)[C@@H](NC(=O)[C@H](O)c3ccccc3)[C@H]2SC1`, “inactive”; to `CN(C)C(=O)Oc1ccc[n+](C)c1`, “inactive”.

System in a further test: not listed separately
Briefly: TOX21_p53_BLA_p4_viability: Viability Assessment in the Tox21 HCT-116 p53 Agonism Beta-lactamase Assay, Phase 4 (AID 2283597).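 Also: hits lower the luminescence signal meaning cytotoxicity.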 The method in brief:
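HCT116 p53-bla cells (4000/well) rested 5 h at 37C, then received compounds in DMSO (217-fold dilution) for 16 h at 37C, 5% CO2. CellTiter-Glo was added after the CCF4-AM read, and luminescence was read after 30 min at room temperature.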
As for `CNc1c2c(nn1C)CCCC2`, the call was inactive.
Still for that read-out and setting: to `CN1CCN(C2=Nc3cc(F)ccc3Cc3ccccc32)CC1` belongs “inactive”.
Same read-out and setting: with `C[N+]1(C)CCN(CC(O)(c2ccccc2)C2CCCCC2)CC1` (stereo not given) the entry was “inactive”; with `NS(=O)(=O)c1ccccc1Cl`, “inactive”; with `O=C1CCN(c2ccccc2)N1`, “inactive”.
Same read-out and setting: with `O=C(CCN1CCN(CCO)CC1)N1c2ccccc2Sc2ccc(C(F)(F)F)cc21` the entry was “inactive”; with `CO/N=C(\C(=O)N[C@@H]1C(=O)N2C(C(=O)O)=C(CSc3nc(C)c(CC(=O)O)s3)CS[C@H]12)c1csc(N)n1`, “inactive”.
Consider `Nc1ccc(C(=O)O)c(O)c1`, for which the outcome was inactive.
Consider `CC(C)(C)C(=O)OCOP(=O)(COCCn1cnc2c(N)ncnc21)OCOC(=O)C(C)(C)C`, for which the call was inactive.
Take `CC(C)(O/N=C(\C(=O)N[C@@H]1C(=O)N2C(C(=O)[O-])=C(C[n+]3ccccc3)CS[C@H]12)c1csc(N)n1)C(=O)O`: the result was inactive.
Turning to `CC1(C)OC[C@@H](COC(=O)CCc2ccc(OC[C@@H](O)CNCCNC(=O)N3CCOCC3)cc2)O1`, the compound was called inactive.
The same measure, in the same setting: with `Cc1nc2ccccc2s1` the entry was “inactive”.
For the compound `C=C1C(=O)O[C@H]2[C@H]1CC/C(C)=C/CC[C@@]1(C)O[C@@H]21`, the AC50 was 36.9 µM (active).
For the compound `Cc1ccccc1C(=O)O`, the result was inactive.
Consider `N=C(N)c1ccc(C=Cc2ccc(C(=N)N)cc2O)cc1`, for which the compound was classed as inactive.
The same measure, in the same setting: to `O=C(c1ccc(F)cc1)C1CCN(CCn2c(=S)[nH]c3ccccc3c2=O)CC1` belongs “inactive”; to `CNC1(C)C2CCC(C2)C1(C)C` (stereo not given), “inactive”.
On the same count and under the same terms, with `O=[N+]([O-])c1cc(Cl)c(Cl)c(Cl)c1Cl` the entry was “inactive”; with `O=C(O)C(O)[C@H](O)[C@@H](O)[C@H](O)[C@H](O)CO` (stereo not given in full), “inactive”; with `CC(C(=O)O)c1ccc2c(c1)Cc1cccnc1O2` (stereo not given), “inactive”.
In the case of `Nc1nc(N)c(-c2ccccc2)s1`, the compound was classed as inactive.
On the same count and under the same terms, to `O=C(O)[C@H]1/C(=C/CO)O[C@@H]2CC(=O)N21` belongs “inactive”; to `C/C(=C\C(=O)OCCCCCCCCC(=O)O)C[C@@H]1OC[C@H](C[C@@H]2O[C@H]2[C@@H](C)[C@H](C)O)[C@@H](O)[C@H]1O`, “inactive”; to `Cc1ccc(C(C)(C)c2ccc(C)cc2)cc1`, “inactive”.
Take `CC[C@@H](N)CO`: the result was inactive.
Same read-out and setting: with `CC#CCC(C)[C@H](O)/C=C/[C@@H]1[C@H]2C/C(=C/CCCC(=O)O)C[C@H]2C[C@H]1O` (stereo not given in full) the entry was “inactive”; with `CCCCCCCCCCCCCCCC(=O)O[C@@H]1CC(C)=C(/C=C/C(C)=C/C=C/C(C)=C/C=C/C=C(C)/C=C/C=C(C)/C=C/C2=C(C)C[C@@H](OC(=O)CCCCCCCCCCCCCCC)CC2(C)C)C(C)(C)C1`, “inactive”; with `N[C@@H](CSCCCO)C(=O)O`, “inactive”.
As for `Cn1nnnc1SCC1=C(C(=O)O)N2C(=O)[C@@H](NC(=O)[C@H](O)c3ccccc3)[C@H]2SC1`, the outcome was inactive.
`CN(C)C(=O)Oc1ccc[n+](C)c1`: the result was inactive.

The target of another test is Cellular tumor antigen p53 (Homo sapiens) (UniProt P04637). Briefly: TOX21_p53_BLA_p5_ratio: Tox21 HCT-116 p53 Agonism Beta-lactamase Assay, Ratio, Phase 5 (AID 2283599). The method in brief: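 HCT-116 p53-bla cells (4000/well) plated 5 h, dosed with compound (217-fold DMSO dilution) for 16 h at 37 C; CCF4-AM substrate 2 h at room temperature. Activity is the 460/530 nm emission ratio (405 nm excitation), fitted in gain-of-signal direction versus DMSO.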
Cellular tumor antigen p53 (Homo sapiens), sequence (P04637 whole entry, looked up): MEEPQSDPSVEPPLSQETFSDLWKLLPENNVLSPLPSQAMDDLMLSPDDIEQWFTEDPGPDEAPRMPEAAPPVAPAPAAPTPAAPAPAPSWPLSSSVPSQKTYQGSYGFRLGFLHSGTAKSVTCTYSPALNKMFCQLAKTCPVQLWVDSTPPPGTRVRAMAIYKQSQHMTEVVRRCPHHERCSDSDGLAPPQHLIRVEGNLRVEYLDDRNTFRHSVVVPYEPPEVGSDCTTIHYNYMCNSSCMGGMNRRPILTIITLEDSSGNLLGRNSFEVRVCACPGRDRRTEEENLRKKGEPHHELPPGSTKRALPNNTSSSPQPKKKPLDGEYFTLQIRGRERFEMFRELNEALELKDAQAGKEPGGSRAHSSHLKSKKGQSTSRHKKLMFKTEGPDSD
In the case of `CCCCCC/C=C/C(=O)OC`, the outcome was inactive.
Same read-out and setting: with `BrC(Br)C(Br)Br` the entry was “inactive”; with `CNc1c2c(nn1C)CCCC2`, “inactive”.
As to `C[C@H]1NCc2cc(-c3ccc4c(=O)c(C(=O)O)cn(C5CC5)c4c3OC(F)F)ccc21`, the result was inactive.
On the same count and under the same terms, to `O=C(CCN1CCN(CCO)CC1)N1c2ccccc2Sc2ccc(C(F)(F)F)cc21` belongs “inactive”; to `CO/N=C(\C(=O)N[C@@H]1C(=O)N2C(C(=O)O)=C(CSc3nc(C)c(CC(=O)O)s3)CS[C@H]12)c1csc(N)n1`, “inactive”; to `Cl.Cl.N.N.[Cl-].[Cl-].[Pt+2]`, “inactive”.
Still for that read-out and setting: with `CC1(C)OC[C@@H](COC(=O)CCc2ccc(OC[C@@H](O)CNCCNC(=O)N3CCOCC3)cc2)O1` the entry was “inactive”; with `CCOC(=O)c1ccc(OC(=O)CCCCCN=C(N)N)cc1`, “inactive”; with `CC[C@H]1OC(=O)C[C@@H](O)[C@H](C)[C@@H](O[C@@H]2O[C@H](C)[C@@H](O)[C@H](N(C)C)[C@H]2O)[C@@H](CCN2C[C@H](C)C[C@H](C)C2)C[C@@H](C)C(=O)/C=C/C(C)=C/[C@@H]1CO[C@@H]1O[C@H](C)[C@@H](O)[C@@H](OC)[C@H]1OC`, “inactive”.
Regarding `N=C(N)c1ccc(C=Cc2ccc(C(=N)N)cc2O)cc1`, the outcome was inactive.
Still for that read-out and setting: with `O=C(c1ccc(F)cc1)C1CCN(CCn2c(=S)[nH]c3ccccc3c2=O)CC1` the entry was “inactive”.
Still for that read-out and setting: to `CNC1(C)C2CCC(C2)C1(C)C` (stereo not given) belongs “inactive”; to `CC1CCCC(C)N1NC(=O)c1ccc(Cl)c(S(N)(=O)=O)c1` (stereo not given), “inactive”.
Still for that read-out and setting: with `CC#N` the entry was “inactive”; with `CC(C(=O)O)c1ccc2c(c1)Cc1cccnc1O2` (stereo not given), “inactive”.
As for `Nc1nc(N)c(-c2ccccc2)s1`, the outcome was inactive.
Same read-out and setting: with `O=C(O)[C@H]1/C(=C/CO)O[C@@H]2CC(=O)N21` the entry was “inactive”; with `C/C(=C\C(=O)OCCCCCCCCC(=O)O)C[C@@H]1OC[C@H](C[C@@H]2O[C@H]2[C@@H](C)[C@H](C)O)[C@@H](O)[C@H]1O`, “inactive”; with `CC[C@@H](N)CO`, “inactive”.
Same read-out and setting: with `CCc1c(C)[nH]c2c1C(=O)C(CN1CCOCC1)CC2` (stereo not given) the entry was “inactive”.
On the same count and under the same terms, to `N[C@@H](CSCCCO)C(=O)O` belongs “inactive”; to `Cn1nnnc1SCC1=C(C(=O)O)N2C(=O)[C@@H](NC(=O)[C@H](O)c3ccccc3)[C@H]2SC1`, “inactive”.
With `CN(C)C(=O)Oc1ccc[n+](C)c1`, the result was inactive.
